Measured values published in PubChem BioAssay (NCI).
About 83,000 compounds went through this panel and 20% of them were active in at least one assay; those are over-represented in the sample as a whole.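 96-well plates, one dose, 48 hours. Percent growth reported; active if below 10.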 Calls of active or inactive are those of the source.

What was measured:
Test in all cases: NCI-60 one-dose screen, 48 h (100 = growth as untreated, 0 = no growth, -100 = all killed)
Conditions in all cases: 10 µM unless noted
[1] = system: NCI-H23 lung
[2] = system: NCI-H226 lung
[3] = system: NCI-H322M lung
[4] = system: HOP-62 NSCLC
[5] = system: NCI-H460 lung
[6] = system: HOP-92 NSCLC
[7] = system: NCI-H522 lung
[8] = system: A549/ATCC NSCLC
[9] = system: 786-0 renal
[10] = system: COLO 205 colon
[11] = system: DU-145 prostate
[12] = system: K-562 leukemia
[13] = system: MDA-MB-231 breast
[14] = system: RXF 393 renal
[15] = system: SF-268 CNS
[16] = system: SF-295 CNS
[17] = system: SF-539 CNS
[18] = system: UACC-257 melanoma
[19] = system: M14 melanoma
[20] = system: MALME-3M melanoma

Measured: growth

COc1ccc(Cn2cc3c(c2-c2cc(OC)c(OC)c(OC)c2)CCc2cnoc2-3)cc1
inactive: [1] 22.8% | [2] 19.8% | [3] 35.8% | [4] 64.2% | [6] 77.1% | [7] 24.7% | [8] 25.2% | [9] 36.3% | [11] 20.2% | [12] 14.6% | [13] 14% | [14] 17.1% | [15] 40.9% | [18] 67.6%
active: [5] 4.4% | [10] -27.7% | [16] 1.12% | [17] 2.64% | [19] 7.62%

COc1ccc(-c2ccc(C)n2-c2ccc(-c3nc4cc(Cl)ccc4s3)cc2)cc1
inactive: [1] 83.4% | [2] 78.7% | [3] 103% | [4] 102% | [5] 99.7% | [6] 133% | [7] 98.8% | [8] 95.5% | [9] 106% | [10] 95.9% | [11] 112% | [20] 102% | [13] 85.8% | [14] 114% | [15] 111% | [16] 96.6% | [17] 109% | [18] 107% | [19] 107%

CCN1CCN(CC(=O)N2c3cccc4cccc(c34)N(C(=O)CN3CCN(CC)CC3)C2c2cn(-c3ccccc3)nc2-c2cccc([N+](=O)[O-])c2)CC1
active: [2] -28.3% | [4] 0.226% | [5] -37.9% | [7] -64.7% | [10] -66.9% | [12] -52.9% | [20] -91.3% | [13] -66.1% | [14] 3.79% | [16] -50.3% | [17] -89.2% | [18] -83.1% | [19] -81.6%
inactive: [1] 13.7% | [3] 25.3% | [6] 61.4% | [8] 12.9% | [11] 28.3% | [15] 16.6%

CN(C)c1nc2c(N)ncnc2n1C1OC(CO)C(O)C1O (stereo not drawn)
inactive: [1] 110% | [2] 104% | [3] 122% | [4] 103% | [5] 121% | [6] 98.1% | [7] 108% | [8] 106% | [9] 99.2% | [10] 108% | [11] 118% | [20] 88% | [13] 116% | [14] 113% | [15] 105% | [16] 111% | [17] 101% | [18] 105% | [19] 102%

N#Cc1ccc(N2Cc3ccccc3OC3=C2C(=O)c2c(O)ccc(O)c2C3=O)cc1
active: [6] -66.2% | [7] -75.6% | [9] -42.9% | [10] -69.3% | [11] -91.8% | [20] -56.4% | [13] -8.93% | [14] -50.5% | [15] 7.68% | [17] -17.5% | [19] -41.9%
inactive: [1] 14.2% | [2] 10.4% | [3] 66.8% | [4] 16% | [5] 46.9% | [8] 72.9%

CC(=O)Oc1csc(N(C(C)=O)c2cccc(C(F)(F)F)c2)n1
inactive: [1] 94.7% | [2] 93.3% | [3] 99% | [4] 94.4% | [5] 102% | [6] 45.7% | [7] 83.1% | [8] 92.3% | [10] 107% | [11] 99.2% | [12] 105% | [20] 88.8% | [13] 71.9% | [14] 103% | [15] 88.9% | [16] 96.5% | [17] 91% | [18] 88.5% | [19] 77.7%

c1ccc(-c2nc(N3CCNCC3)c3nc(-c4ccccc4)oc3n2)cc1
active: [1] -56.6% | [2] -61.3% | [4] -78.2% | [5] -73.7% | [7] -82.1% | [8] -77.2% | [9] -98.7% | [10] -84% | [11] -63.2% | [12] -10.7% | [13] -81% | [17] -40%
inactive: [3] 82% | [6] 42% | [20] 91.8% | [15] 36.1% | [16] 91.2% | [18] 105% | [19] 99.7%

COc1ccc(/C(C#N)=C/c2cc(OC)c(OC)c(OC)c2)cc1
inactive: [1] 62.3% | [2] 70.6% | [3] 59.7% | [4] 46.7% | [5] 16.9% | [6] 31.6% | [7] 15.8% | [8] 32.5% | [9] 51.2% | [10] 24.3% | [11] 82.7% | [12] 19% | [13] 58.1% | [14] 56.7% | [15] 61.9% | [17] 23.1% | [18] 52.8% | [19] 17.2%

Cc1c(C(N)=O)sc2c1c(=O)n(Cc1ccccc1)c1nnc(Nc3ccccc3)n21
inactive: [1] 101% | [2] 106% | [3] 105% | [4] 89.1% | [5] 119% | [6] 101% | [7] 87.1% | [8] 94.4% | [9] 105% | [10] 101% | [11] 89.3% | [20] 110% | [13] 105% | [14] 113% | [15] 101% | [16] 104% | [17] 100% | [18] 92.3% | [19] 101%

Cc1[nH]c2ccc(F)cc2c1CCNC(=O)C1CCN(C(=O)c2ccccc2)C1 (stereo not drawn)
active: [6] -0.166% [25 µM]
inactive: [1] 88.6% [25 µM] | [2] 90.2% [25 µM] | [3] 61.8% [25 µM] | [4] 93.3% [25 µM] | [5] 101% [25 µM] | [7] 95.1% [25 µM] | [8] 97.8% [25 µM] | [9] 89.9% [25 µM] | [10] 101% [25 µM] | [11] 87.6% [25 µM] | [12] 91.9% [25 µM] | [20] 73.3% [25 µM] | [13] 82% [25 µM] | [15] 85.1% [25 µM] | [16] 96.4% [25 µM] | [17] 83% [25 µM] | [18] 99.6% [25 µM] | [19] 98.8% [25 µM]

O=S(=O)(c1ccc(OCCO)cc1)c1ccc(OCCO)cc1
inactive: [1] 106% | [2] 106% | [3] 91.8% | [4] 114% | [5] 104% | [6] 87.2% | [7] 82.7% | [8] 101% | [9] 112% | [10] 132% | [12] 101% | [20] 98.6% | [13] 112% | [14] 119% | [15] 122% | [16] 118% | [17] 110% | [18] 85.7% | [19] 102%

O=[N+]([O-])c1ccc(/C=C/C2(CCl)OCCO2)cc1
active: [7] -15.3%
inactive: [1] 90.9% | [2] 101% | [3] 152% | [4] 116% | [5] 117% | [6] 84.2% | [8] 105% | [9] 85.6% | [10] 107% | [11] 114% | [12] 65.7% | [13] 114% | [14] 104% | [15] 115% | [17] 104% | [18] 93.6% | [19] 95.2%

Cc1ccc(-c2cc3nc(-c4ccccc4)nc(C(Cl)Cl)n3n2)cc1
inactive: [1] 30.3% | [2] 70.9% | [7] 95.4% | [12] 20.2% | [18] 18.3% | [19] 96.2%
active: [3] -85.9% | [4] -60.1% | [5] -48% | [6] -81.5% | [8] -58.1% | [9] -79.3% | [10] -66.1% | [11] -93.9% | [20] -3.1% | [13] -49.7% | [15] -56.6% | [16] -69.8% | [17] -60.4%
